A selection: hits, their analogues and other compounds. The true share with any hit is near 21%.
IL1B secr inh: inflammasome signaling inhibition, IL-1 beta readout; THP-1 LPS/ATP IL-1B secretion, AlphaLISA, 16 h; hits give low values; activity change, % at 57.5 µM; 360,000 tested, 4.7% active; AID 743279; in the data active = activity change below about -50%; inconclusive = mostly about -30% to -49%
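THP-1 cells pretreated 1 hr with compounds (up to 57.5 uM final), then stimulated with LPS (250 ng/mL final) plus ATP (1.25 mM final); secreted IL-1B measured by AlphaLISA after 16 hr, decreased signal indicating inhibition.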
ELG1 DNA repair: blocks ELG1-dependent DNA repair in HEK293T cells; HEK293T ELG1-luciferase reporter, luminescence, 16 h; DNA damage induced by 5-fluorouridine; Potency, µM (doses to about 46.1 µM), without a hit: top-dose activity change, negative = inhibition, actives largely listed as inhibitors; AID 504467; 330,000 tested, 2.3% active; note: potency is the fitted concentration of half-maximal effect; nearly all actives have a fitted effect of over 55% in size
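DMSO vehicle served as the neutral condition. Each well held 2,000 cells given 5-fluorouridine plus compound; after 16 hr at 37 °C/5% CO2, ONE-Glo was added and luciferase measured 30 min later.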
DT40 TDP1 no CPT: qHTS for Inhibitors of human tyrosyl-DNA phosphodiesterase 1 (TDP1): qHTS in cells in absence of CPT; DT40 Tdp1-/- hTDP1 cells, no CPT, ATP luminescence, 48 h; Potency, µM (titrated, usually from 46.2 µM), without a hit: at the top dose activity change, negative = growth inhibition, actives largely listed as inhibitors; 420,000 tested, 15% active; AID 686978, 2013; note: potency is the fitted concentration of half-maximal effect; nearly all actives have a fitted effect of over 55% in size
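Compound effects on proliferation are scored in DT40 Tdp1-/-;hTDP1 cells in the absence of CPT. ATP levels (CellTiter-Glo luminescence) are recorded after a ≥48 hr, 37 °C incubation.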
Gal4-VP16 FLuc: counter-screen for ROR gamma inhibitors: Gal4-VP16 reporter; Potency, µM (series often up to 53.6 µM), inactives show top-dose activity, negative = inhibition, most hits filed as inhibitors; AID 2546; 310,000 tested, 3.5% active; Drosophila S2 Gal4-VP16 UAS-luciferase, luminescence, 20 h;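 note: Gal4-VP16 expression switched on by copper sulfate through the metallothionein promoter; potency is the fitted concentration of half-maximal effect; nearly all actives have a fitted effect of over 50% in size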
RORg inh: ROR gamma (mouse) transcription inhibition. P51450. Drosophila S2 Gal4-RORgamma UAS-luciferase reporter, 20 h. Potency, µM (doses to about 53.6 µM), for inactives: at the highest dose activity change, negative = inhibition, usual class: inhibitors. 310,000 tested, 5.4% active; note: potency is the fitted concentration of half-maximal effect; nearly all actives have a fitted effect of over 60% in size
Target sequence (P51450 whole entry, looked up, the tested form may be a part): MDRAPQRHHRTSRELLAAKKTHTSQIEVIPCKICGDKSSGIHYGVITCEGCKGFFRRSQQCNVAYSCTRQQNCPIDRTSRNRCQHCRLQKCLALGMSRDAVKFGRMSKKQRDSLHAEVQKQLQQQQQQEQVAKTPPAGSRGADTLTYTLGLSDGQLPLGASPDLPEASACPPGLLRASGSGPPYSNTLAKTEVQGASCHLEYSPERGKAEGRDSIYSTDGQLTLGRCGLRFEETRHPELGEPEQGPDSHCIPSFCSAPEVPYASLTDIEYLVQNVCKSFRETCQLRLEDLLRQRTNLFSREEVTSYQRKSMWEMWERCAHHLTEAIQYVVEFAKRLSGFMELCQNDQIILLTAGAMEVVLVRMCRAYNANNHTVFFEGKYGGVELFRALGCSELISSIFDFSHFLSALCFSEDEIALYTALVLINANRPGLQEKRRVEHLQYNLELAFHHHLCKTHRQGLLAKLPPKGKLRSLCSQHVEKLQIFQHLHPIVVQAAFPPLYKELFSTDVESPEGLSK
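ROR gamma transcriptional activity was tracked as Gal4-UAS luciferase output in stably transfected Drosophila Schneider cells, with compound added 1 hr before 700 uM copper sulfate induction and a 20 hr ambient-temperature incubation.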
TDP1 cell CPT: DT40-hTDP1 cell growth loss with CPT; AID 686979; chicken DT40 Tdp1-/-;hTDP1 cells + 20 nM CPT, ATP luminescence, 48 h; 420,000 tested, 12% active; Potency, µM (highest dose often 46.2 µM), for inactives: at the highest dose activity change, negative = growth inhibition, actives largely listed as inhibitors; note: potency is the fitted concentration of half-maximal effect; nearly all actives have a fitted effect of over 55% in size
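Chicken DT40 Tdp1-/- cells complemented with human TDP1, 400 cells/well, exposed to compounds plus 20 nM camptothecin for at least 48 h at 37 C; viability read as ATP content by CellTiter-Glo luminescence.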
Active calls of the source: *; i = inactive; u = inconclusive; x = not tested or not shown; [ ] = another dose, or the depositor's remark. Unless noted, calls come from the whole dose curve; as a rule, active = well fitted curve in the direction sought with a large enough effect; inconclusive = small, poorly fitted or top-dose-only effect, or another doubt; inactive = no such curve, though single readings can be large; an effect the other way counts as inactive or inconclusive. % is set by controls: 0 for no effect and ±100 for the full control effect.

SMILES	IL1B secr inh	ELG1 DNA repair	DT40 TDP1 no CPT	Gal4-VP16 FLuc	RORg inh	TDP1 cell CPT
CCOC(=O)Cn1c(CN(C)Cc2ccccc2)nc2c1c(=O)n(C)c(=O)n2C	-10.5	x	11.6µM*	x	x	9.2µM*
CC1CCN(C(=O)CSc2c(C(C)C)cnc3c2c(=O)n(C)c(=O)n3C)CC1	x	x	16.4µM*	x	x	25.9µM*
COc1cccc(CC(=O)NCC2Cc3cc(Cl)cc(-c4ncccn4)c3O2)c1 (stereo not given)	x	x	-28.2%	x	x	u
Clc1ccc2nc(C3CCCCC3)c(Cc3ccccc3)n2c1	27.9	x	-28.3%	x	x	-6.6%
COc1ccc(C2=NC(C(F)(F)F)(C(F)(F)F)c3c(n(C)c(=O)n(C)c3=O)N2)cc1	-7.6	0.0%	18.4µM*	-14.4%	1.0%	14.6µM*
CCOc1ccc(NC(=O)Cn2cc(S(=O)(=O)NC)c(S(=O)(=O)NC)c2)cc1	x	x	-14.9%	x	x	-3.1%
CC(C)N(Cc1ccccc1)C(=O)Cn1ncc2c3ccccc3n(Cc3ccccc3)c2c1=O	x	x	18.4µM*	x	x	u
COc1ccc(-c2cc(C(=O)N/N=C/c3ccc(OC)c(COCC(F)(F)C(F)F)c3)c3ccccc3n2)c(OC)c1	-9.0	u	5.8µM*	-1.1%	-5.4%	5.8µM*
Cc1cc(Oc2ccc(-c3ccccc3)cc2)n2ncnc2n1	u	u	-24.6%	10.3%	16.5%	18.4µM*
O=C(NCCc1ccccc1F)c1cc(COc2ccc(F)cc2F)on1	-22.4	x	-23.9%	x	x	-22.7%
COc1ccc(-c2csc(C(O)c3ccc(F)cc3)n2)cc1 (stereo not given)	18.6	x	u	x	x	u
CCOC(=O)[C@]12CCC=C1N(Cc1ccc3c(c1)OCO3)C(=O)[C@H](CC(=O)NCCC(C)C)C2	2.5	x	18.4µM*	x	x	u
CCOc1ccc(Nc2cc(C(=O)NCc3ccccc3Cl)c3ccccc3n2)cc1	x	x	u	x	x	10.3µM*
O=C(CCc1nc2sc3c(c2c(=O)[nH]1)CCCC3)Nc1ccccc1Cl	52.7	29.1%	u	x	x	u
Cc1cc(C(=O)NNC(=O)c2ccc(C)c([N+](=O)[O-])c2)c(C)o1	-2.0	2.5%	-15.5%	x	x	10.1%
COc1ccc(Cn2c(C(=O)O)c(CNCC(C)c3ccccc3)c3ccc(OC)cc32)cc1 (stereo not given)	x	x	23.1µM*	x	x	u
COc1cc(/C=C/C(=O)Nc2ccc3[nH]c(=O)[nH]c3c2)cc(OC)c1OC	-72.1*	1.7%	2.4%	-13.6%	18.1%	3.3%
CCSc1nnc(NC(=O)C2Cc3ccccc3CN2C(=O)c2ccco2)s1 (stereo not given)	36.2	14.2%	-19.7%	u	10µM*	-4.0%
COc1ccc(C(C#N)=C2C=C(Cl)C(=NO)C=C2Cl)cc1	-5.9	x	2.59µM*	x	x	3.26µM*
CC(=O)c1cccc(NC(=O)CC(c2ccc(C)cc2)N2Cc3ccccc3C2=O)c1 (stereo not given)	x	x	16.4µM*	x	x	u
CN(Cc1ccccc1)C(=O)CN1CCN(S(=O)(=O)c2ccccc2F)CC1	18.9	x	u	x	x	-26.9%
O=C(CSc1nncc2ccccc12)N1CCCCC1	-22.4	18.5%	3.9%	27.1%	0.0%	-5.2%
CCNc1ncc2nc(-c3cccs3)c(=O)n(CCC#N)c2n1	x	x	-12.7%	-0.7%	-1.3%	-17.0%
Cc1ccc(C)c(NC(=O)COc2coc(CN3CCc4ccccc43)cc2=O)c1	-18.3	u	11.6µM*	x	x	-84.0%
CCN1CCN(c2ccc(NC(=O)c3ccc4c(c3)OCCO4)cc2C)CC1	u	u	-21.7%	x	x	-9.2%
SMILES	IL1B secr inh	ELG1 DNA repair	DT40 TDP1 no CPT	Gal4-VP16 FLuc	RORg inh	TDP1 cell CPT
CC(C)[C@@H](C(=O)N1CCCC1)N1C(=O)N2CCc3c([nH]c4ccccc34)[C@@]2(C)C1=O	-12.5	-13.7%	u	-0.6%	-13.6%	u
NCCc1nc2cccnc2n1-c1ccccc1	x	x	-5.1%	x	x	-15.9%
CCOC(=O)C1=CN(Cc2cccc(F)c2)S(=O)(=O)N(C)C1c1ccc(C(F)(F)F)cc1 (stereo not given)	-6.0	4.1%	u	x	x	u
Cc1ccc(C(=O)Nc2cc3c(cc2C)n(C)c(=O)c(=O)n3C)cc1	x	x	0.4%	x	x	2.7%
O=[N+]([O-])c1ccc(S(=O)(=O)Nc2ccc(S(=O)(=O)N3CCCC3)cc2)cc1	22.2	-3.2%	-9.1%	6.8%	-1.1%	-21.8%
O=C(OCC(=O)N1CCN(C(=O)c2ccco2)CC1)c1ccccc1OCc1ccc(Cl)cc1	0.0	u	23.1µM*	-11.2%	u	16.4µM*
CCc1nnc(NC(=O)c2ccc(S(=O)(=O)N3CCCc4ccccc43)cc2)o1	56.5	u	11.2µM*	0.562µM*	0.355µM*	u
CCN1CCN(C(=O)C(=O)c2cn(CC(=O)N3CCCC3)c3ccccc23)CC1	i	u	1.8%	-11.9%	-12.5%	-2.9%
COc1ccc(/C=C/C(=O)OCC(=O)Nc2cc3oc4ccccc4c3cc2OC)cc1	x	15.9%	x	-3.9%	-4.3%	x
CN1/C(=C\C(=O)COC(=O)CN2C(=O)C3CC=CCC3C2=O)C(C)(C)c2ccccc21 (stereo not given)	58.7	-19.4%	18.4µM*	4.47µM*	u	u
O=C(CO)N/N=C/c1c2ccccc2cc2ccccc12	-29.2	3.7%	0.3%	0.3%	-14.7%	1.1%
O=C(c1ccco1)N1CCN(CCCCN2C(=O)c3ccccc3C2=O)CC1	-68.7*	5.3%	-1.6%	-7.6%	20.2%	-14.8%
CC(=O)Nc1ccc(/C=C(\C#N)C(=O)NCc2ccccc2)cc1	-67.8*	3.9%	u	-0.5%	11.9%	-20.4%
CCN(c1ccccc1)S(=O)(=O)c1cccc(C(=O)NCCN2CCOCC2)c1	-0.3	9.7%	12.5%	x	x	-6.9%
CCN(C(=O)CSc1nnc(NC2CCCCC2)s1)C1CCS(=O)(=O)C1 (stereo not given)	-3.2	-8.1%	-0.5%	9.5%	6.2%	-2.4%
OC[C@H]1OC(O)(CN2CCOCC2)[C@H](O)[C@@H]1O (stereo not given in full)	x	x	x	-5.5%	3.6%	x
CC1NC(=O)NC1CCCCCC(=O)NCCc1ccccc1 (stereo not given)	-96.0*	-8.5%	-8.7%	5.2%	-9.2%	-7.5%
Cc1cnc(-n2ncc(C(=O)NCCN3CCOCC3)c2C2CC2)nc1-c1cccs1	x	x	-21.7%	x	x	21.1%
CC(C)(C)OC(=O)N1CCC[C@H]1C(=O)NCc1ccc(F)cc1F	4.0	x	1.3%	x	x	-0.4%
Cn1c(=O)c2c(nc(CN3CCCCC3)n2CCCc2ccccc2)n(C)c1=O	12.2	x	u	x	x	u
O=C(Nc1nnc(SCc2ccc(Cl)cc2)s1)c1cnccn1	3.7	0.5%	u	14.1µM*	12.6µM*	u

Source: PubChem BioAssay (National Center for Advancing Translational Sciences (NCATS))
